Results from PubChem BioAssay AID588763 (NMMLSC, 2011).
Results with a measured potency or affinity are listed apart. Activity calls are given as the source filed them. The rule behind the calls is not given here.

biological target: Beta-2 adrenergic receptor (Homo sapiens) (UniProt P07550); test: ADRB2 activation measured by internalization – cell-based, FAP fluorogen, flow cytometry, cherry pick 1, dose response (AID 588763); conditions: AM2.2-beta2AR cells, 90 min; series mostly up to 33 µM; activation (receptor internalization): at the top concentration
Sequence (P07550 whole entry, looked up): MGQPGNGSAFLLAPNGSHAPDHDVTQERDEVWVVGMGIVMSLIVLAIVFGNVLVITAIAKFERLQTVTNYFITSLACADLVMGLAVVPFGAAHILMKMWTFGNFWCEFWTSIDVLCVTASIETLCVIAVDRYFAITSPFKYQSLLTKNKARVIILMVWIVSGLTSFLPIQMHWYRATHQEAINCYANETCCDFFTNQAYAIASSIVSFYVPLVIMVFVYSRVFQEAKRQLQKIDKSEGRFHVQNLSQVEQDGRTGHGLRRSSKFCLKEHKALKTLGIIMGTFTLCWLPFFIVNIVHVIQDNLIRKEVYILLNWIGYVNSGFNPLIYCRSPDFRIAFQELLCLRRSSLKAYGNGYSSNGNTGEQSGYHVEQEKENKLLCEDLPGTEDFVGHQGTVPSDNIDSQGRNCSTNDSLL

Activation (receptor internalization), inactive:
CC1CCCN(C(C(=O)Nc2ccc3c(c2)OCO3)c2ccccc2)C1 (stereo unspecified) 35.9%
N=c1n(CC(=O)c2ccc(Br)cc2)c2ccccc2n1Cc1ccccc1 110%
COc1ccc(C)cc1S(=O)(=O)N(C)CC(=O)N1CCN(c2ccccc2)CC1 -0.827%
O=C(Nc1ccc(S(=O)(=O)N2CCCCC2c2cccnc2)cc1)c1ccccc1F (stereo unspecified) 27.6%
Cc1ccccc1OCc1nc(-c2ccc(NC(=O)c3ccc4c(c3)OCO4)cc2)no1 2.95%
COc1ccc(Cl)c(NC(=O)Cn2nnc(-c3ccccc3N)n2)c1 7.97%
Cc1cc(S(=O)(=O)N2CCOCC2)ccc1OCC(=O)Nc1cccc(C(F)(F)F)c1 6.22%
O=C(c1ccc(OC2CCN(Cc3cccc(OCCO)c3)CC2)cc1)N1CCCC1 -12.7%
Cc1ccc(OCC(O)Cn2c(=N)n(Cc3ccccc3)c3ccccc32)cc1 (stereo unspecified) 45.7%
N=c1n(CC(=O)c2ccc([N+](=O)[O-])cc2)c2ccccc2n1Cc1ccc(Cl)cc1 103%
Cc1ccc(OCc2cc(C(=O)NC3CCc4ccccc43)no2)cn1 (stereo unspecified) -23%
Cc1ccc(-c2nnc(SCc3nc4ccccc4[nH]3)n2Cc2ccco2)cc1 -2.47%
CCOc1ccc(NC(=O)COc2ccc(S(=O)(=O)N3CCOCC3)cc2)cc1 6.39%
COc1ccc(N2CCN(C(=O)CN(C)S(=O)(=O)c3cc(C)ccc3OC)CC2)cc1 -4.19%
Cc1cccc(C)c1NC(=O)Cn1nnc(-c2ccc(N3CCOCC3)cc2)n1 -4.76%

outcome, inactive:
COc1ccc(OC)c(S(=O)(=O)N(C)CC(=O)N2CCN(c3cccc(Cl)c3)CC2)c1
